The source made the active and inactive calls. How the source made its calls: active means hit-call score of the fitted dose curve at least 0.9, where 1 is the maximum; inactive means score below 0.9.
How the values were obtained:
[1] = ATG_GRE_CIS: Attagene CIS-FACTORIAL HepG2 Assay for human Glucocorticoid Response Elements (GRE) (AID 2282947); conditions: HepG2 GRE cis-reporter, Attagene multiplex mRNA; actives raise or lower the signal
In short: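 Read-out: fluorescent reporter-transcript fragments separated by capillary electrophoresis after RT-PCR. Transiently transfected HepG2 cells carrying cis-element-driven reporter units were dosed for 24 h; gain or loss of signal fitted against DMSO control.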

[2] = ATG_ISRE_CIS: Attagene CIS-FACTORIAL HepG2 Assay for human Interferon Regulatory Factor 1 (IRF1) binding to an Interferon-Stimulated Response Element (ISRE) (AID 2282948); conditions: HepG2 ISRE cis-reporter (Attagene), mRNA transcription readout; actives raise or lower the signal
In short: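 Multiplexed mRNA reporter readout in human liver HepG2 cells: cis-element-driven reporters transfected, compound added for 24 h, transcripts amplified, fluorescently labelled and sized by capillary electrophoresis; curve fitting bidirectional against DMSO.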

[3] = ATG_M_32_CIS: Attagene CIS-FACTORIAL HepG2 Assay for M32 Transcription Factor (Internal Marker) (AID 2282949); conditions: HepG2 Attagene cis-factorial M32 reporter, mRNA; actives raise or lower the signal;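 further: background control marker of the multiplexed CIS panel rather than a real target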
In short: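 Using DMSO as baseline, bidirectional curve fits were applied to reporter mRNA signals. These came from transiently transfected HepG2 cells exposed for 24 h, with RNA analysed by RT-PCR, FAM primer extension, HpaI digestion and CE.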

[4] = ATG_M_06_CIS: Attagene CIS-FACTORIAL HepG2 Assay for M06 Transcription Factor (Internal Marker) (AID 2282950); conditions: HepG2 Attagene CIS-FACTORIAL M06 internal marker reporter; actives raise or lower the signal
In short: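 One of many multiplexed endpoints: HepG2 reporter mRNA after 24 h dosing, detected by RT-PCR and capillary electrophoresis fluorescence; gain or loss of signal analysed against DMSO.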

[5] = target: Hypoxia-inducible factor 1-alpha (Homo sapiens) (UniProt Q16665); assay: ATG_HIF1a_CIS: Attagene CIS-FACTORIAL HepG2 Assay for human Hypoxia Inducible Factor 1 (HIF1A) (AID 2282951); conditions: HepG2 Attagene cis-factorial HIF1a reporter transcription; actives raise or lower the signal
In short: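 HepG2, transient cis-reporter library, 24 h dosing. RNA → RT (oligo dT) → PCR → 6-FAM primer extension → HpaI → CE. Bidirectional curve fit vs DMSO.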

[6] = target: Hepatocyte nuclear factor 6 (Homo sapiens) (UniProt Q9UBC0); assay: ATG_HNF6_CIS: Attagene CIS-FACTORIAL HepG2 Assay for human Hepatocyte Nuclear Factor 6 (HNF6) (AID 2282952); conditions: HepG2 Attagene cis-factorial HNF6 reporter transcription; actives raise or lower the signal
In short: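 Twenty-four-hour chemical treatment of reporter-transfected HepG2 cells precedes RNA isolation, DNase-treated reverse transcription and PCR of reporter sequences. Labelled fragments are sized by capillary electrophoresis and fitted bidirectionally versus DMSO.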

[7] = target: Heat shock factor protein 1 (Homo sapiens) (UniProt Q00613); assay: ATG_HSE_CIS: Attagene CIS-FACTORIAL HepG2 Assay for human Heat Shock Transcription Factor 1 (HSE) (AID 2282953); conditions: HepG2 HSE cis-reporter, Attagene RNA transcription; actives raise or lower the signal
In short: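 Using HepG2 with transfected cis-driven reporter constructs, compound effects on endogenous factor activity are scored as reporter mRNA change at 24 h. Detection: RT-PCR, HpaI digestion, capillary electrophoresis; bidirectional fitting to DMSO.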

[8] = ATG_MRE_CIS: Attagene CIS-FACTORIAL HepG2 Assay for human Metal Responsive Element (MRE) (AID 2282954); conditions: HepG2 MRE cis-reporter transcription, Attagene multiplex; actives raise or lower the signal
In short: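 RT-PCR/capillary electrophoresis readout of reporter mRNA, 24 h post-dosing, in HepG2 cells transfected with multiplexed cis-regulated reporter constructs. Gain or loss of signal fitted bidirectionally against DMSO baseline.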

[9] = ATG_PBREM_CIS: Attagene CIS-FACTORIAL HepG2 Assay for human Phenobarbital-responsive Enhancer Module (PBREM) (AID 2282955); conditions: HepG2 PBREM cis-reporter, Attagene multiplexed transcription; actives raise or lower the signal
In short: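 HepG2, transient MRTU transfection, 24 h dosing; RNA → oligo(dT) RT → PCR → 6-FAM extension → HpaI → CE. Bidirectional fit vs DMSO.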

Chain of Heat shock factor protein 1 (Homo sapiens) (Q00613 whole entry, looked up): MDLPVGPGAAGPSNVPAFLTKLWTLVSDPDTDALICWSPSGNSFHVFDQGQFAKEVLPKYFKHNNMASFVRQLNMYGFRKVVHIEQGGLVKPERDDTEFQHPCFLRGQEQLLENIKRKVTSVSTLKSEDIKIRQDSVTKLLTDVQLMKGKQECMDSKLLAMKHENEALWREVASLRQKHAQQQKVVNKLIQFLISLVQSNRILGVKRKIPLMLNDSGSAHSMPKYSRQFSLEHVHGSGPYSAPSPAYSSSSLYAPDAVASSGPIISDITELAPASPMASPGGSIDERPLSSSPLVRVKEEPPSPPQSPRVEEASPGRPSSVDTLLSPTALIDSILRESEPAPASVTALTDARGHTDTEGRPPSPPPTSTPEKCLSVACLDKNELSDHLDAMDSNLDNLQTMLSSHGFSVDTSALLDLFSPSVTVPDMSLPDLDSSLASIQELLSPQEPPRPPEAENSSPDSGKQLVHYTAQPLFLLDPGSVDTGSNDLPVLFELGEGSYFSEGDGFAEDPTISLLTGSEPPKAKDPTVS
Chain of Hypoxia-inducible factor 1-alpha (Homo sapiens) (Q16665 whole entry, looked up): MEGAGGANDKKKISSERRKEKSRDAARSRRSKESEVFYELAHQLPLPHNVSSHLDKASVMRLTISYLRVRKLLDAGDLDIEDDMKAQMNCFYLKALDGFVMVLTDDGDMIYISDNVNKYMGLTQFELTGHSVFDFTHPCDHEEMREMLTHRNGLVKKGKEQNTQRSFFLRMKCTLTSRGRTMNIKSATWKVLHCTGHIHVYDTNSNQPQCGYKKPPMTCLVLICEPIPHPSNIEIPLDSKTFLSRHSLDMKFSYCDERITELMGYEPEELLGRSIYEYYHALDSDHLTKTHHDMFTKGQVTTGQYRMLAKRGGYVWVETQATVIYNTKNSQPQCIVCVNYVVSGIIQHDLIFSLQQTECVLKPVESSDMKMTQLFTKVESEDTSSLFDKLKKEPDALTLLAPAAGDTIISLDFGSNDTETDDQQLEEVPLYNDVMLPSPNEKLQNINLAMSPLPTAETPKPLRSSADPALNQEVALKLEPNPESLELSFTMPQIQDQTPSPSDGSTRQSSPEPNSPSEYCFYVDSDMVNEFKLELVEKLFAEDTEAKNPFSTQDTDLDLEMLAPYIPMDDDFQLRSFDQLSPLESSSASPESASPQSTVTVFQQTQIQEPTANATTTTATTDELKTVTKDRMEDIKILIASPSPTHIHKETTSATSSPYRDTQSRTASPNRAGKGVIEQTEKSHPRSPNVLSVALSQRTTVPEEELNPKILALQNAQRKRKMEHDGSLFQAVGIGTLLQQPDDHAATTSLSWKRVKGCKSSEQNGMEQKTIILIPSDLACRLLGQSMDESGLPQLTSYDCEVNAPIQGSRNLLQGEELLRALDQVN
Chain of Hepatocyte nuclear factor 6 (Homo sapiens) (Q9UBC0 whole entry, looked up, the tested form may be a part): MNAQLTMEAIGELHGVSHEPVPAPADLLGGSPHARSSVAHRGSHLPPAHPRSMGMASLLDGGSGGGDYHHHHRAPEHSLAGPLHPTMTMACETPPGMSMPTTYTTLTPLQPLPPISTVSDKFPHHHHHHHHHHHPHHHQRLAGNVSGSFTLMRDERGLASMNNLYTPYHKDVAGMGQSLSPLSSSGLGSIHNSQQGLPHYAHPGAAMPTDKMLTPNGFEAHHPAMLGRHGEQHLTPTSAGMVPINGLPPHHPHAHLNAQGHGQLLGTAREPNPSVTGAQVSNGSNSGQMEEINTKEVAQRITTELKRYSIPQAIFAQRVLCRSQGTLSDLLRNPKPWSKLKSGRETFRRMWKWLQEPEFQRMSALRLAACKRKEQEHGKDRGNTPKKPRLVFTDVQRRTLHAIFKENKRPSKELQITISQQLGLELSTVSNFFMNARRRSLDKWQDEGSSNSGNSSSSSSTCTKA

Row | SMILES | outcome [1] | outcome [2] | outcome [3] | outcome [4] | outcome [5] | outcome [6] | outcome [7] | outcome [8] | outcome [9] | AC50 [2] | AC50 [5] | AC50 [7] | AC50 [8] | AC50 [9]
1 | CCCCCCCOC(=O)CCC | inactive | inactive | inactive | inactive | inactive | inactive | inactive | inactive | inactive |  |  |  |  | 
2 | COc1cc(NC(=O)CC(C)=O)c(OC)cc1Cl | inactive | inactive | inactive | inactive | inactive | inactive | inactive | inactive | inactive |  |  |  |  | 
3 | CCCCCCCCCCCCCOP(=O)(O)O | inactive | inactive | inactive | inactive | inactive | inactive | inactive | inactive | inactive |  |  |  |  | 
4 | CC(=O)C=CC1C(C)=CCC(C)C1(C)C (stereo not given) | inactive | inactive | inactive | inactive | inactive | inactive | inactive | inactive | inactive |  |  |  |  | 
5 | CN(C)c1ccc(N=Nc2ccccc2C(=O)O)cc1 | inactive |  | inactive | inactive |  | inactive |  |  | inactive | 58.1 µM (active) | 17.9 µM (active) | 56.5 µM (active) | 43.9 µM (active) | 
6 | O=C(Oc1ccccc1)c1ccc2ccccc2c1O | inactive | inactive | inactive | inactive |  | inactive |  |  |  |  | 34.6 µM (active) | 66.2 µM (active) | 57.2 µM (active) | 24.8 µM (active)
7 | FC(F)(F)C(=NOCC1OCCO1)c1ccc(Cl)cc1 | inactive | inactive | inactive | inactive | inactive | inactive | inactive |  | inactive |  |  |  | 100 µM (active) | 
8 | CCC(CO)CO | inactive | inactive | inactive | inactive | inactive | inactive | inactive | inactive |  |  |  |  |  | 
9 | CC1=NC(C)OC1C (stereo not given) | inactive |  | inactive | inactive | inactive | inactive |  | inactive | inactive | 100 µM (active) |  | 160 µM (active) |  | 
10 | CN(C)CCCN(C)C | inactive | inactive | inactive | inactive | inactive | inactive | inactive | inactive | inactive |  |  |  |  | 
11 | O=c1[nH]c(=O)c2[nH]c(=O)[nH]c2[nH]1 | inactive | inactive | inactive | inactive | inactive | inactive | inactive | inactive |  |  |  |  |  | 
12 | CCC(C)OC(=O)c1ccc(O)cc1 (stereo not given) | inactive | inactive | inactive | inactive | inactive | inactive | inactive | inactive | inactive |  |  |  |  | 
13 | CC(C)(C)C1CCCCC1=O (stereo not given) | inactive | inactive | inactive | inactive | inactive | inactive | inactive | inactive | inactive |  |  |  |  | 
14 | O=C1CCC(=O)N1Cl | inactive | inactive | inactive | inactive | inactive | inactive | inactive | inactive | inactive |  |  |  |  | 
15 | CNC(=S)NN | inactive | inactive | inactive | inactive | inactive | inactive | inactive | inactive |  |  |  |  |  | 
16 | CCC(CC)C(=O)O | inactive | inactive | inactive | inactive | inactive | inactive | inactive | inactive | inactive |  |  |  |  | 
17 | CNC(=S)N(C)C | inactive | inactive | inactive | inactive | inactive | inactive | inactive | inactive | inactive |  |  |  |  | 
